Source: the supplement of paper PMC6411743
± gives the standard deviation of the averaged measurements. About 6,500 targets were measured; listed, in parts, are those with the largest changes and a random draw of the rest.

Compound: Nc1ncnc2c1ncn2[C@@H]1O[C@H](COP(=O)(O)OP(=O)(O)OP(=O)(O)O)[C@@H](O)[C@H]1O [adenosine triphosphate]
Experiment: NP40-soluble protein abundance relative to vehicle (solubility fold change) (ratio); higher = more soluble protein in presence of ATP
How it was run: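 Each value is a fold change relative to the detergent-processed vehicle, calculated per replicate from vsn-normalised intensities. Jurkat crude lysate received eight concentrations (0.1 to 10 mM) for 10 min at room temperature and 3 min at 37 °C, then was solubilised in 0.8% NP40 with benzonase (60 min, 4 °C). The ultracentrifuged supernatant was TMT-labelled and run by LC-MS/MS in three independent experiments.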

UniProt Q12851, sequence (Q12851 whole entry, one chain of several): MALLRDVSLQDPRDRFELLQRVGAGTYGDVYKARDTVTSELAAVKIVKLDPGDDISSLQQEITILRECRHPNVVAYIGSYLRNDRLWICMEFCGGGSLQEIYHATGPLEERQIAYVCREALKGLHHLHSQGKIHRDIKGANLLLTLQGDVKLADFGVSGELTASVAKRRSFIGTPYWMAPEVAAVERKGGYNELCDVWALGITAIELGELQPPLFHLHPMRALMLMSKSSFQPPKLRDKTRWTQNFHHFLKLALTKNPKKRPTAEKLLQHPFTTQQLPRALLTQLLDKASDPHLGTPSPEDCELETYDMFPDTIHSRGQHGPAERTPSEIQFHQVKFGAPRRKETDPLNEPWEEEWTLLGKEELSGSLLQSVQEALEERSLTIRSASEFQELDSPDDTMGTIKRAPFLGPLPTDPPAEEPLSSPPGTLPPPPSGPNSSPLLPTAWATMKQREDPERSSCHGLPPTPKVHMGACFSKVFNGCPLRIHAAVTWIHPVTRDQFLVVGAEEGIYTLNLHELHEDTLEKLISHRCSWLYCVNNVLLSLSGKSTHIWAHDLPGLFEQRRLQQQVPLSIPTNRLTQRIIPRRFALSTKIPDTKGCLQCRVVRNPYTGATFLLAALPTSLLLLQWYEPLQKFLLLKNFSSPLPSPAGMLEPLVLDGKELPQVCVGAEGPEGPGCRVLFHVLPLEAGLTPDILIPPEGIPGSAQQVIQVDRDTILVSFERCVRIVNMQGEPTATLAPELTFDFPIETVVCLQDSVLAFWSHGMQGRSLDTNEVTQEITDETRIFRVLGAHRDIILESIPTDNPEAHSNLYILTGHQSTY
UniProt O00151, sequence (O00151 whole entry): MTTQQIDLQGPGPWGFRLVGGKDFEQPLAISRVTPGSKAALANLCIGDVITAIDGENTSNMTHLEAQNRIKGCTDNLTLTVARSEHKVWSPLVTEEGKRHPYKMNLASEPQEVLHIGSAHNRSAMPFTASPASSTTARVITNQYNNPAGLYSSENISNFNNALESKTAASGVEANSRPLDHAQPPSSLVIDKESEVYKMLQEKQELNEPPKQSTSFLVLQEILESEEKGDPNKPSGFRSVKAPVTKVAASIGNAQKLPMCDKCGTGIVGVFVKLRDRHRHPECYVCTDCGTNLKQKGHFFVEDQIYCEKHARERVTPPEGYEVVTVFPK
UniProt P43243, sequence (P43243 whole entry, one chain of several): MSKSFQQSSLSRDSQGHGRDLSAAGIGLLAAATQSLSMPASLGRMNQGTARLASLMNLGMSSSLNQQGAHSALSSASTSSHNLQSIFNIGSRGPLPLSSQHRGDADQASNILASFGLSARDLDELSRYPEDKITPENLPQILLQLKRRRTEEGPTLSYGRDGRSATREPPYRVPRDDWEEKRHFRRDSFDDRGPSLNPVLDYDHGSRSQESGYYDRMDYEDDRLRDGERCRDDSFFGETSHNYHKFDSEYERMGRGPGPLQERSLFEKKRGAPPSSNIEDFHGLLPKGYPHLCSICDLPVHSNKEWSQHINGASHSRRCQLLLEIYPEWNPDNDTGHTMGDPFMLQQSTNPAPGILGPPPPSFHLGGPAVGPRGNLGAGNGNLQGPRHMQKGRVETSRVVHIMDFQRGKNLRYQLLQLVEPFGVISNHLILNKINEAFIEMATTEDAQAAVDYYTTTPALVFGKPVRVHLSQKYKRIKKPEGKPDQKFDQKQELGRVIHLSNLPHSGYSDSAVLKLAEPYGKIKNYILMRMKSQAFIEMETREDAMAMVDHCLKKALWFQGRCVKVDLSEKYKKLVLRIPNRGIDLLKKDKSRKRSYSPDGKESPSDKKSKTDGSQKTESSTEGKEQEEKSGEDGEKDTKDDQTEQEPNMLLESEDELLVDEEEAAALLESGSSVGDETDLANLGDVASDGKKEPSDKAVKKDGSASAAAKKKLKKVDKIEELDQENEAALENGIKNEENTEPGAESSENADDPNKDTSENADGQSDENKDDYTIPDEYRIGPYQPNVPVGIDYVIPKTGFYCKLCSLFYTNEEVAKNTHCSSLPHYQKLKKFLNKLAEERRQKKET
UniProt Q8NI27, sequence (Q8NI27 whole entry, one chain of several): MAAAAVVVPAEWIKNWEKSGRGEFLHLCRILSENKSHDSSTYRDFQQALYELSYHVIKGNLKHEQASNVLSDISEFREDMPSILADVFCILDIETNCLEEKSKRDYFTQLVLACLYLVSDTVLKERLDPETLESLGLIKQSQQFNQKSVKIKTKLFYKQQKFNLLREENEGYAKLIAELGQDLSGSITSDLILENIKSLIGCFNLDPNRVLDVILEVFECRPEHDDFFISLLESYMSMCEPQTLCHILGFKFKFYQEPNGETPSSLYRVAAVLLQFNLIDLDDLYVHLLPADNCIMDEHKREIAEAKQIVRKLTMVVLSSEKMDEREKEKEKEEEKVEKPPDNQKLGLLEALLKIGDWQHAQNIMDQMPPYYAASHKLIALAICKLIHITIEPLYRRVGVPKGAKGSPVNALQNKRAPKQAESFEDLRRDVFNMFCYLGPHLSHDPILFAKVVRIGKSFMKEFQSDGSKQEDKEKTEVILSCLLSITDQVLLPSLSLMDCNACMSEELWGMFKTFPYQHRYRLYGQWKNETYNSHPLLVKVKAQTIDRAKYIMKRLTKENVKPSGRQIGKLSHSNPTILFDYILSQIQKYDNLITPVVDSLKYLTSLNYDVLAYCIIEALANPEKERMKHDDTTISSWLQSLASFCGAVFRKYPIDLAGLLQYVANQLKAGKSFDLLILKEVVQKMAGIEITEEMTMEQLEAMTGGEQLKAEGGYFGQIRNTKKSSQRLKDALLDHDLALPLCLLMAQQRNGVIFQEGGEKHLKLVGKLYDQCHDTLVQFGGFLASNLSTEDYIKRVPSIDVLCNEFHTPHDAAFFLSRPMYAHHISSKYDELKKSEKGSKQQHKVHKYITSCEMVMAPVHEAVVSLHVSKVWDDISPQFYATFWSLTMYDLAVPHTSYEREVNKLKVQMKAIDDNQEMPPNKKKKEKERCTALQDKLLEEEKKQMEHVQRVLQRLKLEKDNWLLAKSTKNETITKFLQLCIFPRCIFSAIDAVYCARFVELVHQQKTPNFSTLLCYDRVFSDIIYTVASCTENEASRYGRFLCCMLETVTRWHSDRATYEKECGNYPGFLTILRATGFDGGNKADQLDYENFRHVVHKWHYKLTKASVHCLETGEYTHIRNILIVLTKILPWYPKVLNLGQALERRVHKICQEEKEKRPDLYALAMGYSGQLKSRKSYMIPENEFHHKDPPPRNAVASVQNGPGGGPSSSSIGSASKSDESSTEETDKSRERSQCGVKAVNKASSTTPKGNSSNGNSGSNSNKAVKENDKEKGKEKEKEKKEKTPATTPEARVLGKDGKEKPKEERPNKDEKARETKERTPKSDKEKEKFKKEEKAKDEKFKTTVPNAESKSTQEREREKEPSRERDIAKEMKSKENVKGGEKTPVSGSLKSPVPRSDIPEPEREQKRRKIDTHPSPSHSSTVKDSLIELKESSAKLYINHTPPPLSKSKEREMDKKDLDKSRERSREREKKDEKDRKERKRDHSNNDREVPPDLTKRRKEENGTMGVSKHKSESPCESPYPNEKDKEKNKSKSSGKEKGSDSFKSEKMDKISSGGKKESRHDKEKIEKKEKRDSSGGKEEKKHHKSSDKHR
UniProt P78549, sequence (P78549 whole entry, one chain of several): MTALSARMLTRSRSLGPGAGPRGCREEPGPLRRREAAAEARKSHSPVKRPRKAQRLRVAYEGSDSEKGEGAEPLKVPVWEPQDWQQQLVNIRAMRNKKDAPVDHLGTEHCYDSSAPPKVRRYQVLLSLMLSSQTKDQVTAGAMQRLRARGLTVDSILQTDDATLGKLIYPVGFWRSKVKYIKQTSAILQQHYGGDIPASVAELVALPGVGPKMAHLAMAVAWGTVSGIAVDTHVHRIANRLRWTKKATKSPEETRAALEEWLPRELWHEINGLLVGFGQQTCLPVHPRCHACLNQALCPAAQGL
UniProt Q96EV2, sequence (Q96EV2 whole entry, one chain of several): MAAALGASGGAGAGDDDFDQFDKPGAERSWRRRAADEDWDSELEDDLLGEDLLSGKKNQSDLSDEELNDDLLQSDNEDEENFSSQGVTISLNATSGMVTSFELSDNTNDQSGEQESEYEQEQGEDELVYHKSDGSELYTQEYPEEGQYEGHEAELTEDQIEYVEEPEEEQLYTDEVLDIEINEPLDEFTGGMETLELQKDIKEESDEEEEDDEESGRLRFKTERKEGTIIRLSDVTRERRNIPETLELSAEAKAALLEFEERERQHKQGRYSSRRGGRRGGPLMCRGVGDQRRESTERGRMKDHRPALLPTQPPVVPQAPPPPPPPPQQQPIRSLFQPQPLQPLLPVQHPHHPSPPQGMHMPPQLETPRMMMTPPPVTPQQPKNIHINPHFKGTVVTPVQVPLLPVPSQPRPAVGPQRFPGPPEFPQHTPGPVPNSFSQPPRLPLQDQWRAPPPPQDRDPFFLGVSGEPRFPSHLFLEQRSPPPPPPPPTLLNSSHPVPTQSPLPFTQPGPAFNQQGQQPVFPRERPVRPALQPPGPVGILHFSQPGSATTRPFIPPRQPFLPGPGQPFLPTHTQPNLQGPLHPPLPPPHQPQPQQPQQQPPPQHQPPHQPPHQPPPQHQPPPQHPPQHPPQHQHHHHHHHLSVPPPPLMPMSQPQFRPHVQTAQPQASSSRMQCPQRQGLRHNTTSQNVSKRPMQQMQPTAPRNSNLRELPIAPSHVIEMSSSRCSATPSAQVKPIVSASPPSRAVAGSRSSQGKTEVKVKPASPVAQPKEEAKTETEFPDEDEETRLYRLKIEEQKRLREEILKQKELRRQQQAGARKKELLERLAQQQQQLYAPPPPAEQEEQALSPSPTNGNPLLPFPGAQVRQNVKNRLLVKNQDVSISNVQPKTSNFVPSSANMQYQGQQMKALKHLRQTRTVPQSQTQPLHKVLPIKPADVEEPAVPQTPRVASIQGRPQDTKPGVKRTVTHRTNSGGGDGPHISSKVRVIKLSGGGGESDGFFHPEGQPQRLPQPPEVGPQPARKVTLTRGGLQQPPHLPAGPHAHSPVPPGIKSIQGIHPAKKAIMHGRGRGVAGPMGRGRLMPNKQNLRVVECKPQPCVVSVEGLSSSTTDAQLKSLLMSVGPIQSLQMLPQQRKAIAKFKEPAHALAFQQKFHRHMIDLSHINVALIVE

Target	NP40-soluble protein abundance (concentration: 1mM)	NP40-soluble protein abundance (concentration: 2mM)	NP40-soluble protein abundance (concentration: 4mM)	NP40-soluble protein abundance (concentration: 6mM)	NP40-soluble protein abundance (concentration: 8mM)	NP40-soluble protein abundance (concentration: 10mM)
CPNE3 (UniProt O75131)	0.969 ± 0.067	0.983 ± 0.052	0.954 ± 0.054	0.903 ± 0.1	0.951 ± 0.024	0.96 ± 0.024
I3L0W4|Q96F10 (UniProt Q96F10)	0.98 ± 0.13	0.932 ± 0.07	0.962 ± 0.073	0.963 ± 0.064	0.94 ± 0.025	0.944 ± 0.035
H3BPD5|P78549|P78549-2|P78549-3 (UniProt P78549)	1.12 ± 0.16	1.2 ± 0.029	1.3 ± 0.1	1.51 ± 0.2	1.72 ± 0.19	1.89 ± 0.12
UniProt O75081|O75081-2|O75081-4	0.943 ± 0.039	0.9218 ± 0.0052	0.907 ± 0.052	0.888 ± 0.14	0.888 ± 0.082	0.97 ± 0.089
UniProt A0FGR8-2|H7BXI1|A0FGR8-6	1 ± 0.026	1.02 ± 0.025	1.02 ± 0.015	0.997 ± 0.052	1.02 ± 0.03	1.02 ± 0.047
PDLIM1 (UniProt O00151)	0.963 ± 0.054	0.958 ± 0.031	0.944 ± 0.041	0.971 ± 0.016	0.939 ± 0.035	0.919 ± 0.036
A0A0A0MRR7|P09234 (UniProt P09234)	1.34 ± 0.087	1.39 ± 0.078	1.56 ± 0.062	1.87 ± 0.2	1.83 ± 0.041	1.84 ± 0.1
DNAJC13 (UniProt O75165)	1.15 ± 0.024	1.29 ± 0.095	1.3 ± 0.043	1.35 ± 0.12	1.68 ± 0.12	1.73 ± 0.22
B1AJY7|O75832 (UniProt O75832)	1 ± 0.082	0.973 ± 0.031	0.955 ± 0.065	0.977 ± 0.076	0.947 ± 0.056	0.863 ± 0.043
H7C0H2|Q96EV2|H0Y3K4 (UniProt Q96EV2)	0.963 ± 0.093	0.942 ± 0.056	0.956 ± 0.086	0.982 ± 0.075	0.958 ± 0.067	0.951 ± 0.059
B7ZBA0|Q8NI27 (UniProt Q8NI27)	1.52 ± 0.091	1.62 ± 0.074	1.89 ± 0.076	2.09 ± 0.2	2.4 ± 0.17	2.4 ± 0.21
HAT1 (UniProt O14929)	1.01 ± 0.16	0.995 ± 0.098	0.957 ± 0.08	0.895 ± 0.15	0.97 ± 0.09	0.955 ± 0.04
E9PB61|Q86V81 (UniProt Q86V81)	1.04 ± 0.094	1.09 ± 0.07	1.22 ± 0.13	1.44 ± 0.15	1.53 ± 0.13	1.66 ± 0.24
B4E1G1|E5RGY0|Q9BUN8|Q9BUN8-2 (UniProt Q9BUN8)	0.948 ± 0.084	0.979 ± 0.12	0.989 ± 0.083	0.975 ± 0.1	0.955 ± 0.021	1 ± 0.056
A0A0A6YYA7|Q12851|Q12851-2 (UniProt Q12851)	1.02 ± 0.026	1 ± 0.044	1.03 ± 0.063	0.994 ± 0.079	0.994 ± 0.026	0.998 ± 0.027
A0A0B4J2C3|P13693|Q5W0H4 (UniProt P13693)	0.95 ± 0.025	0.942 ± 0.021	0.915 ± 0.025	0.923 ± 0.05	0.919 ± 0.035	0.909 ± 0.048
K7ES61|Q9BYD3 (UniProt Q9BYD3)	1.02 ± 0.079	0.942 ± 0.099	0.907 ± 0.091	0.827 ± 0.14	0.892 ± 0.19	0.895 ± 0.17
MYO1G (UniProt B0I1T2)	3.09 ± 0.27	3.32 ± 0.48	3.48 ± 0.58	3.19 ± 0.4	3.7 ± 0.64	3.52 ± 0.5
A8MXP9|P43243|P43243-2 (UniProt P43243)	1.02 ± 0.042	1.03 ± 0.038	1 ± 0.026	1.05 ± 0.039	1 ± 0.029	1.03 ± 0.015
E9PJN1|O75676|O75676-2 (UniProt O75676)	1.36 ± 0.22	2.6 ± 1.5	1.34 ± 0.17	1.35 ± 0.17	1.31 ± 0.26	1.38 ± 0.13
E7EQI7|Q12768 (UniProt Q12768)	1.06 ± 0.1	1.06 ± 0.075	1.05 ± 0.076	0.962 ± 0.11	1.07 ± 0.068	1.02 ± 0.05
A0A0C4DGB9|Q9H2U2 (UniProt Q9H2U2)	0.971 ± 0.022	0.97 ± 0.029	0.953 ± 0.03	0.93 ± 0.051	0.952 ± 0.038	0.919 ± 0.037
TRIM38 (UniProt O00635)	0.949 ± 0.053	1 ± 0.018	0.988 ± 0.041	0.955 ± 0.046	0.986 ± 0.034	0.993 ± 0.045
TMEM120B (UniProt A0PK00)	0.948 ± 0.058	1.05 ± 0.042	1.04 ± 0.09	0.894 ± 0.12	1.15 ± 0.13	1.13 ± 0.14
A8MT02|P14678|P14678-2|P14678-3 (UniProt P14678)	1.22 ± 0.14	1.34 ± 0.089	1.47 ± 0.05	1.7 ± 0.26	1.7 ± 0.22	1.63 ± 0.13
